From PubChem BioAssay (Tox21)
Inconclusive results are not listed. Calls of active or inactive are those of the source. Unless noted, calls follow the shape of the dose curve; as a rule, active = well fitted curve in the direction sought with a large enough effect in the repeat runs; inconclusive = weak or mixed curves; inactive = no such curve, though single readings can be large; an effect the other way counts as inactive or inconclusive.

Key:
[1] = qHTS assay to identify small molecule agonists of the estrogen receptor alpha (ER-alpha) signaling pathway in the presence of an antagonist - cell viability counter screen (AID 1259386);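 also: series mostly up to about 92 µM; cells exposed to compounds for 22 h at 37 °C before the viability read; nearly all actives have a fitted effect of over 30% in size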
How it was run: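 Cells are starved of estrogens for 5 days in charcoal-stripped serum, seeded for 24hr and co-treated with ICI-182,780 (10.0nM final) and test compounds. After 22hr at 37C, viability is read as CellTiter-Fluor fluorescence.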

[2] = target: Progesterone receptor (Homo sapiens) (UniProt P06401); assay: qHTS assay to identify small molecule agonists of the progesterone receptor (PR) signaling pathway (AID 1346784; calls by dose curve; also: nearly all actives have a fitted effect of over 30% in size)
How it was run: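 Agonist qHTS: compounds pinned onto 3,000 PR-UAS-bla HEK 293T cells per well in charcoal-stripped serum medium, 16hr at 37C, then beta-lactamase activity measured by LiveBLAzer FRET fluorescence after 2 hours at room temperature.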

[3] = qHTS assay to identify small molecule antagonists of the progesterone receptor (PR) signaling pathway - cell viability counter screen (AID 1346798); also: nearly all actives have a fitted effect of over 50% in size; also: potency is read from the fitted curve at half-maximal effect
How it was run: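 Cytotoxicity read as CellTiter-Glo luminescence (30 min, room temperature) in the same wells as the beta-lactamase readout. HEK293T PR-UAS-bla cells in charcoal-stripped 2% FBS received compound and R5020, then 16 h at 37C, 5% CO2.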

[4] = qHTS assay to identify small molecule antagonists of the TGF-beta/Smad signaling pathway - cell viability counter screen (AID 1346824); also: nearly all actives have a fitted effect of over 50% in size
How it was run: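 SBE-bla HEK 293T cells, incubated overnight, then compound plus 0.25 ng/mL TGF-beta1 (stock added) for 5 hr at 37 C. Viability was read in the same wells by CellTiter-Glo luminescence after 30 min at room temperature.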

[5] = qHTS assay to identify small molecule agonists of the TGF-beta/Smad signaling pathway - cell viability counter screen (AID 1346829); also: top concentration of the series differs between compounds; nearly all actives have a fitted effect of over 45% in size
How it was run: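 After overnight seating at 37 C and 5% CO2, reporter cells got compounds for 5 hr and FRET substrate for 2 hr; cell viability then came from CellTiter-Glo luminescence.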

[6] = qHTS assay to identify small molecule agonists of the TGF-beta/Smad signaling pathway (AID 1346859; active = well fitted activation curve with a large enough effect in the signal ratio in the repeat runs, not every such curve was filed as active; the % refers to the signal ratio; also: series mostly up to about 77 µM)
How it was run: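 Fluorescence (ex 405 nm; em 460 and 530 nm) was read 2 h after LiveBLAzer FRET substrate at RT. The preceding compound treatment of overnight-plated SBE-bla HEK293T cells lasted 5 h at 37 C.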

[7] = target: Thyrotropin-releasing hormone receptor (Homo sapiens) (UniProt P34981); assay: qHTS assay to identify small molecule antagonists of the thyrotropin-releasing hormone receptor (TRHR) signaling pathway (AID 1346877; active = well fitted inhibition curve with a large enough effect in the repeat runs, not every such curve was filed as active; also: series mostly up to about 51 µM)
How it was run: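 Cells (TRHR-HEK293) are plated and kept 18 h at 37 °C/5% CO2. A calcium-sensitive dye is added for 2 h, compound follows for 5 min at room temperature, and TRH is then given at 1 nM final.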

[8] = target: Thyrotropin-releasing hormone receptor (Homo sapiens) (UniProt P34981); assay: qHTS assay to identify small molecule agonists of the thyrotropin-releasing hormone receptor (TRHR) signaling pathway (AID 1346891; calls by dose curve; also: series mostly up to about 58 µM)
How it was run: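 Agonist-mode intracellular calcium readout: kinetic fluorescence over 3 min at 1 s intervals after compound addition to TRHR-HEK293 cells (18 h seeded, 2 h dye-loaded at 37 C). Fifteen concentrations, triplicates.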

[9] = Human pregnane X receptor (PXR) small molecule agonists, qHTS cell viability counter screen (AID 1346977); also: nearly all actives have a fitted effect of over 50% in size; also: potency is read from the fitted curve at half-maximal effect
How it was run: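 Same-well viability read: CellTiter-Fluor added after 23 hr compound exposure, fluorescence measured 1 hr later. Cells were PXR-Luc HepG2 seeded at 2,000/well in 5% charcoal-stripped FBS medium, rested 5 hr before dosing at 37 C.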

[10] = Caspase-3/7 induction in HepG2 cells by small molecules, qHTS assay (AID 1346978); also: nearly all actives have a fitted effect of over 15% in size
How it was run: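 Wild-type HepG2 cells, 2,000/well, settled 5 hr at 37 C and 5% CO2, then compound-treated for 17 hr; caspase-3/7 activity read by luminescent Caspase-Glo 3/7 after 30 min at room temperature.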

[11] = Caspase-3/7 induction in CHO-K1 cells by small molecules, qHTS cell viability counter screen (AID 1346979); also: nearly all actives have a fitted effect of over 35% in size
How it was run: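 Cytotoxicity counter screen: CellTiter-Fluor added to compound-treated wild-type CHO-K1 cells at 16 h (37C, 5% CO2), fluorescence measured 1 h later; same wells as caspase-3/7 measurement.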

[12] = Caspase-3/7 induction in HepG2 cells by small molecules, qHTS cell viability counter screen (AID 1346981); also: series mostly up to about 92 µM; nearly all actives have a fitted effect of over 30% in size
How it was run: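 Steps: seed 2,000 HepG2 cells per well; incubate 5 hr at 37 C; pin-add compounds in DMSO; incubate 16 hr; add CellTiter-Fluor; after 1 hr at 37 C and 5% CO2, read fluorescence.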

[13] = Caspase-3/7 induction in CHO-K1 cells by small molecules, qHTS assay (AID 1346980); also: nearly all actives have a fitted effect of over 15% in size
How it was run: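 Wild-type CHO-K1 cells exposed to compounds for 17hr at 37 C, 5% CO2. Caspase-3/7 activity then measured by Caspase-Glo 3/7 luminescence after 30min at room temperature.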

[14] = target: Cytochrome P450 2D6 (Homo sapiens) (UniProt P10635); assay: Cytochrome P450 Family 2 Subfamily D Member 6 (CYP2D6) small molecule antagonists: luciferase reporter qHTS assay (AID 1671196); also: nearly all actives have a fitted effect of over 50% in size; also: potency is read from the fitted curve at half-maximal effect
How it was run: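 P450-Glo format: CYP2D6 converts a proluciferin substrate to luciferin in an NADPH-driven reaction lasting 1 h at room temperature. Light output, proportional to CYP2D6 activity, reflects interference by test chemicals.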

[15] = target: Nuclear receptor subfamily 1 group I member 2 (Homo sapiens) (UniProt O75469); assay: Human pregnane X receptor (PXR) small molecule agonists, qHTS assay (AID 1346982); also: nearly all actives have a fitted effect of over 35% in size; also: potency is read from the fitted curve at half-maximal effect
How it was run: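 Agonist mode qHTS: PXR-Luc HepG2 cells plated 5 hr before DMSO-dissolved compounds were pinned in, cultured 24 hr at 37 C, 5% CO2; ONE-Glo luminescence readout.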

[16] = target: Nuclear receptor subfamily 1 group I member 2 (Rattus norvegicus) (UniProt Q9R1A7); assay: Rat pregnane X receptor (rPXR) activation by small molecules, qHTS assay (AID 1346983); conditions: rPXR luciferase reporter cells, One-Glo luminescence, 24 h; max activation: stronger effect = higher value; also: nearly all actives have a fitted effect of over 20% in size
How it was run: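 Cell-based rPXR activation assay: rPXR cells, 2,000 per well, rested 5hr at 37 C, then exposed to compounds in DMSO for 24 hr at 37 C. Luciferase activity read by One-Glo luminescence after 30 min at room temperature.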

[17] = target: Nuclear receptor subfamily 1 group I member 2 (Homo sapiens) (UniProt O75469); assay: CYP3A4 induction through human pregnane X receptor (PXR) by small molecules, qHTS assay (AID 1346984); also: nearly all actives have a fitted effect of over 40% in size; also: potency is read from the fitted curve at half-maximal effect
How it was run: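 Steps: seed DPX-2 cells, 5 hr at 37C; pin-transfer compounds; 24 hr at 37C; add Luciferin-IPA (3uM final), 3 hr at 37C; add One-Glo, 30 min RT; read luminescence.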

[18] = target: Nuclear receptor subfamily 1 group I member 2 (Homo sapiens) (UniProt O75469); assay: Human pregnane X receptor (PXR) activation by small molecules, qHTS assay (AID 1346985); also: nearly all actives have a fitted effect of over 40% in size
How it was run: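 DPX-2 cells (HepG2 co-transfected with a PXR response element and a CYP3A4-promoter luciferase construct) were seeded at 2,000 per well, rested 5 hr at 37C, then exposed to DMSO-dissolved compounds for 24 hr. Activation was read as luciferase luminescence.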

[19] = qHTS assay to identify small molecule agonists of the progesterone receptor (PR) signaling pathway - cell viability counter screen (AID 1346799; calls by dose curve; also: nearly all actives have a fitted effect of over 45% in size; also: potency is read from the fitted curve at half-maximal effect)
How it was run: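 Cytotoxicity measured by CellTiter-Glo luminescence (30 min, RT) in the same wells as the PR beta-lactamase agonist read. Those HEK293T cells had 16 h compound treatment at 37 C in 2% charcoal-stripped FBS medium.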

[20] = target: Progesterone receptor (Homo sapiens) (UniProt P06401); assay: qHTS assay to identify small molecule antagonists of the progesterone receptor (PR) signaling pathway (AID 1346795; active = well fitted inhibition curve with a large enough effect in the signal ratio in the repeat runs, not every such curve was filed as active; the % refers to the signal ratio)
How it was run: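 Antagonist mode with agonist R5020 at 1 nM final and 16 hr incubation at 37C. Reporter was beta-lactamase driven by UAS in HEK293T (PR-UAS-bla), 2% charcoal-stripped serum; signal from LiveBLAzer FRET substrate, 2 hr at room temperature.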
% is scaled to controls: 0 for no effect and ±100 for the full control effect.

Sequence of Progesterone receptor (Homo sapiens) (P06401 whole entry, looked up): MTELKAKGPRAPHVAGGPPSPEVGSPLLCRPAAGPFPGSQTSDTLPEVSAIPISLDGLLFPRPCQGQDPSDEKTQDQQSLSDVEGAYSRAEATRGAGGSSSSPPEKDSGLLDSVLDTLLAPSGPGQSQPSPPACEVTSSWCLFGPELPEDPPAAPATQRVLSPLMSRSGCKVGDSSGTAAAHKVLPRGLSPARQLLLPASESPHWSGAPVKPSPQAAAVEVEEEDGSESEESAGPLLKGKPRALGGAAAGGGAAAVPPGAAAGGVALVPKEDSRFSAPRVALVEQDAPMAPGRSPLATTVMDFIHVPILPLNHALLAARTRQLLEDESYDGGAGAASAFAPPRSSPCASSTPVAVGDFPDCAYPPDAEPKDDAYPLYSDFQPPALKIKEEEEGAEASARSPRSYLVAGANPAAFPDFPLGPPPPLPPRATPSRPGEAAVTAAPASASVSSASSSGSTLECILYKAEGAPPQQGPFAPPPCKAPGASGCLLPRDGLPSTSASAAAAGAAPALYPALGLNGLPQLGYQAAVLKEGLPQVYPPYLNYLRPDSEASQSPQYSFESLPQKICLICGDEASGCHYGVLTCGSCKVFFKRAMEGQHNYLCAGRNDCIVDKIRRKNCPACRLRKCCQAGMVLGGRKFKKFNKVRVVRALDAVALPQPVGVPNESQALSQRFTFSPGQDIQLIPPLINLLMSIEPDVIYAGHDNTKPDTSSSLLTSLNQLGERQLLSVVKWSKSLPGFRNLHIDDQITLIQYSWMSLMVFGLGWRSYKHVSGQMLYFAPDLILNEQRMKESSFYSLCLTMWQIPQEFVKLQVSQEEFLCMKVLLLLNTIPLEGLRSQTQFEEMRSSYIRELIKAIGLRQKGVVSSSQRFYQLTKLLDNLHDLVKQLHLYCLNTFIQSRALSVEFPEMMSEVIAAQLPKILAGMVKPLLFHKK
Sequence of Nuclear receptor subfamily 1 group I member 2 (Rattus norvegicus) (Q9R1A7 whole entry, looked up): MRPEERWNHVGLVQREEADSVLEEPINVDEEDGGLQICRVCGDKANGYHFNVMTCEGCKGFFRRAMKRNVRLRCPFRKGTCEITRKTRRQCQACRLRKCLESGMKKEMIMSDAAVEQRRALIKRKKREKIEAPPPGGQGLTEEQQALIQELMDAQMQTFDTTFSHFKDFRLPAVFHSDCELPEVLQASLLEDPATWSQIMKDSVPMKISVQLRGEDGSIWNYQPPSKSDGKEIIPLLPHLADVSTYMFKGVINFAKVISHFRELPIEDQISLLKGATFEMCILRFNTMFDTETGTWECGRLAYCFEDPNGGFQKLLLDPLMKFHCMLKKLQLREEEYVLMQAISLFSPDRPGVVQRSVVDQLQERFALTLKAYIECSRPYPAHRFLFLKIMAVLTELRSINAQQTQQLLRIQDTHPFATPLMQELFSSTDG
Sequence of Thyrotropin-releasing hormone receptor (Homo sapiens) (P34981 whole entry, looked up): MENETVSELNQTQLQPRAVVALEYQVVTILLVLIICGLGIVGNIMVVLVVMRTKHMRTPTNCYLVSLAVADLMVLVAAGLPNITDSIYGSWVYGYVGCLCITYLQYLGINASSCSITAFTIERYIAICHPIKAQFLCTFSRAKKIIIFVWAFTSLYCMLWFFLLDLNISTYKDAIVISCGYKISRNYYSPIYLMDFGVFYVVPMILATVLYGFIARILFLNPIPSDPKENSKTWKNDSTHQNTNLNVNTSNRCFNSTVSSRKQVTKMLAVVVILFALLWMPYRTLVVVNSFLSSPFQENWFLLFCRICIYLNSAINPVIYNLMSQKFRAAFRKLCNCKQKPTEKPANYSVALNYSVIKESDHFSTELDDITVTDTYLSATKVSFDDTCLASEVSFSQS
Sequence of Cytochrome P450 2D6 (Homo sapiens) (P10635 whole entry, looked up): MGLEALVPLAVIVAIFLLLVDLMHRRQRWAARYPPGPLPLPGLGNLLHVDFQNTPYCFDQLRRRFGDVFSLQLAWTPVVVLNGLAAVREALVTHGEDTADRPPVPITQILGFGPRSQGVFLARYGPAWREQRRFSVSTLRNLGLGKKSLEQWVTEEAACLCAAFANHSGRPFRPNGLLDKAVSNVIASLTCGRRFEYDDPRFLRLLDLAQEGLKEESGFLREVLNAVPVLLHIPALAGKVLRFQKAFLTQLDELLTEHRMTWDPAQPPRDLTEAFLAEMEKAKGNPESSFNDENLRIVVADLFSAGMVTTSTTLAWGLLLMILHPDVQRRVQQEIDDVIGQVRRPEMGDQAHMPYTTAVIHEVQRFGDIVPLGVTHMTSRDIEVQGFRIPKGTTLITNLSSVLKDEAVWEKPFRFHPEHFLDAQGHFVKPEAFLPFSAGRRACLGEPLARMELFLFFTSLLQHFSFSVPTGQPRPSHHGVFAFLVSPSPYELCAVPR
Sequence of Nuclear receptor subfamily 1 group I member 2 (Homo sapiens) (O75469 whole entry, looked up): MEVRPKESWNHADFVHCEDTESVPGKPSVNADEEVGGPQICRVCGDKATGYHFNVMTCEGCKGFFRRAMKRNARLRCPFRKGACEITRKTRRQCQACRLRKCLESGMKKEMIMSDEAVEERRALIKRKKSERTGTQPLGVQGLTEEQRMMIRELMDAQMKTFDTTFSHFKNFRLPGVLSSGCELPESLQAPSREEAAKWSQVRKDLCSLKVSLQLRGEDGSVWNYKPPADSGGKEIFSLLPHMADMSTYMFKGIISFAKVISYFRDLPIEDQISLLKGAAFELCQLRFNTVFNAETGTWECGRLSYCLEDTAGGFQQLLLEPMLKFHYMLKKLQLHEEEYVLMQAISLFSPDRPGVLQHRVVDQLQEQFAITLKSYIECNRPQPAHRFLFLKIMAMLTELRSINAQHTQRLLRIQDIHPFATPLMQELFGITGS

CCCCCCCCCO
inactive: Potency [1] | outcome [2] | Potency [3] | Potency [4] | Potency [5] | outcome [6] | outcome [7] | Potency [8] | Potency [9] | outcome [10] | Potency [11] | Potency [12]

NCCCOCCOCCOCCCN
inactive: Potency [1] | outcome [2] | Potency [4] | Potency [5] | outcome [6] | outcome [7] | Potency [9] | outcome [10] | Potency [13] | Potency [12]
active: Potency [3] 9.69 µM | Potency [14] 20 µM

CC(C)(C)C(=O)OCOP(=O)(COCCn1cnc2c(N)ncnc21)OCOC(=O)C(C)(C)C
inactive: Potency [1] | outcome [2] | Potency [4] | outcome [6] | outcome [10] | Potency [12] | max activation [16] -2.44% | Potency [17] | Potency [18] | Potency [14]
active: Potency [15] 11.9 µM

O=C(O)COC(=O)Cc1ccccc1Nc1c(Cl)cccc1Cl
inactive: Potency [1] | outcome [2] | Potency [19] | Potency [4] | Potency [5] | outcome [6] | Potency [9] | outcome [10] | Potency [12] | Potency [15] | max activation [16] -0.166% | Potency [17] | Potency [18] | Potency [14]

COC(Cc1ccccc1)OC
inactive: Potency [1] | Potency [20] | Potency [3] | Potency [19] | Potency [4] | Potency [5] | outcome [6] | outcome [7] | Potency [8] | Potency [9] | outcome [10] | Potency [11] | Potency [13] | Potency [12] | Potency [15] | Potency [14]

OC(CCN1CCCCC1)(c1ccccc1)C1CCCCC1 (configuration not stated)
active: Potency [14] 0.977 µM
inactive: Potency [1] | outcome [2] | Potency [3] | Potency [4] | Potency [5] | outcome [10] | Potency [11] | Potency [13] | Potency [12] | max activation [16] -2.68% | Potency [17] | Potency [18]

CN(C)CCCOc1nn(Cc2ccccc2)c2ccccc12
inactive: Potency [1] | outcome [2] | Potency [19] | Potency [4] | Potency [5] | outcome [6] | outcome [7] | Potency [8] | outcome [10] | Potency [11] | Potency [13] | Potency [12]
active: Potency [9] 26.6 µM

CN1CCC(=C2c3ccccc3CCc3sccc32)CC1
inactive: Potency [1] | outcome [2] | Potency [4] | Potency [5] | outcome [6] | Potency [11] | Potency [13] | Potency [12] | max activation [16] 0.0937% | Potency [18]
active: Potency [19] 15 µM | Potency [17] 28.2 µM | Potency [14] 1.23 µM

CC(=O)/C(C)=C/C1C(C)=CCCC1(C)C (configuration not stated)
inactive: Potency [1] | outcome [2] | Potency [3] | Potency [4] | Potency [5] | outcome [6] | outcome [7] | Potency [8] | Potency [9] | Potency [11] | Potency [13] | Potency [12] | Potency [15] | Potency [14]

C=C(C)C(=O)OC(C)C
inactive: Potency [1] | outcome [2] | Potency [4] | Potency [5] | outcome [6] | outcome [7] | Potency [8] | Potency [9] | outcome [10] | Potency [11] | Potency [13] | Potency [12] | Potency [15] | Potency [14]
